How the values were obtained:
Test in all cases: PBM binding z-score (relative to random genomic background probes); higher = stronger binding; sequences stand for … in GC…GCGATTGACAGCGTAGAATGAAGG
[1] = test system: RARb homodimer (NR concentration 270 nM)
Method in brief: (§1)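 Binding buffer was PBS pH 7.4 with 2% milk, 0.02% Triton X-100, 1 mM DTT, 0.2 mg/mL BSA and 0.4 mg/ml salmon testes DNA. In it, ligand-free nuclear receptor dimers were incubated 1 h on custom Agilent 4×180K protein-binding microarrays carrying double-stranded probes. Antibodies against each partner (one per run) detected binding, and z-scores were calculated against random background probes after regression normalization of scanned fluorescence.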

[2] = test system: RARg:RXRa (NR concentration 270 nM, RXRa partner concentration 90 nM)
Method in brief: as §1

[3] = test system: RARg homodimer (NR concentration 270 nM)
Method in brief: as §1

[4] = test system: RXRa DBDmut IVT, anti-RXR (DBD mutation: RXRa K156A/R161A, NR concentration 90 nM)
Method in brief: as §1

[5] = test system: RXRa homodimer (NR concentration 180 nM)
Method in brief: as §1

[6] = test system: THRa:RXRa (NR concentration 90 nM, RXRa partner concentration 90 nM)
Method in brief: as §1

[7] = test system: THRa homodimer (NR concentration 90 nM)
Method in brief: as §1

[8] = test system: VDR homodimer (NR concentration 270 nM)
Method in brief: as §1

Sequence | PBM binding z-score [1] | PBM binding z-score [2] | PBM binding z-score [3] | PBM binding z-score [4] | PBM binding z-score [5] | PBM binding z-score [6] | PBM binding z-score [7] | PBM binding z-score [8]
CCTACTGCGCCACGAAAGGTCATTGATTCAGTGA | 4.75 | 4.62 | 4 | 1.51 | 5.58 | 3.36 | 1.47 | 2.91
GCATATAGGTGATACAAGGTGAAAGTCCGATTGT | 0.997 | 0.873 | 0.702 | 0.341 | 0.856 | 4.24 | 0.943 | 0.0464
TCATATAGGTACTACAGGTGAAAGTCGGCATCTA | 0.25 | 0.654 | 0.428 | 1.33 | 0.935 | 0.692 | -0.00751 | 0.023
ATCGAAAGGTCGAAGGTGAGTTTACCCACCCGAA | 2.62 | 4.3 | 3.49 | 1.41 | 5.2 | 2.45 | 0.143 | 3.11
AGAACGAGGGCACGCTTAGTTGATAGCAGAGTAG | 1.38 | 1.76 | 2.33 | 2.1 | 1.42 | 1.94 | 0.257 | 0.561
AATCCAGGGTCATCGTAGGCCAGAGTACGCACAG | 3.82 | 5.9 | 5.22 | 3.32 | 6.77 | 4.55 | 1.86 | 4.06
TCCAGTAGGTTAGTCGGGGCATTCAGCCAACATA | 0.924 | 0.125 | 0.158 | 1.18 | 0.345 | 1.19 | 0.383 | 0.673
TCTTGTAGATCAAGAGAGGTTAAGAAAGTGCGCT | 0.846 | 0.415 | 0.178 | 0.14 | 1.21 | 2.27 | -0.932 | 0.194
CCTTACGGGTCACTGACAGGCTATAGCATTTGGA | 2.85 | 5.13 | 4.79 | 1.86 | 5.2 | 2.41 | -0.00278 | 0.687
CCAACTAGGTCACCGGAAGGTCAAAGTCCGCATG | 5.63 | 8.38 | 7.43 | 2.32 | 7.28 | 4.43 | 3.16 | 3.75
TCTATTAGTTGATTAGGGGAACCGAAACAGCGGA | 0.155 | 0.431 | 0.32 | 1.67 | 0.729 | 0.257 | 0.319 | 0.458
GCTGCTAGGTCAACTGATGGTCAGTTAAAGCTCG | 3.55 | 5.17 | 5.45 | 1.51 | 2.85 | 3.15 | 1.05 | -0.147
TCTATAAGTTGAAGGGCAACCGACGAGTCCGTTT | 1.49 | 0.829 | 1.07 | 1.59 | 1.01 | 0.466 | 0.137 | 1.57
GCATATAGGTATTACAAGGTGAAAGTCCGATTGT | 0.63 | 0.464 | 0.464 | 0.414 | 0.523 | 3.76 | 1.14 | -0.251
ATCTCTAGGTGACAAGTTCAGTGAAAGAGAGGAC | 2.34 | 2.03 | 1.82 | 0.449 | 1.09 | 1.71 | 0.652 | 2.05
CCTAGCAGGCCAATCAGGGTCACTCAAGGCTTGA | 3.13 | 2.79 | 2.02 | 0.629 | 3.31 | 4.68 | 1.15 | 1.77
TGTCAAAGTTCAAAGATAACGTAAGTATCCACAC | 3.35 | 5.44 | 6.18 | 4.22 | 4.6 | 1.86 | -0.41 | 3.32
CCTACTGGGCCAAAAACGTCATTGATGCCGATAA | -0.34 | -0.089 | -0.172 | -0.196 | 0.029 | -0.371 | -0.47 | -0.735
TCATATAGGTACAGGTGAAAGTCGAACGATATGA | 0.469 | 0.866 | 0.834 | 0.797 | 1.07 | 0.566 | -0.52 | 0.343

Sequence | PBM binding z-score [1] | PBM binding z-score [2] | PBM binding z-score [3] | PBM binding z-score [4] | PBM binding z-score [5] | PBM binding z-score [6] | PBM binding z-score [7] | PBM binding z-score [8]
CCTGCTAGGTCATGGTGAGCTAATCTACAGTATG | 2.8 | 3.83 | 4.17 | 1.72 | 2.52 | 2.82 | 0.878 | -0.0752
CGTCCCAGGTCAATGCTAGGTCAGTGAAAGCATT | 4.23 | 6.41 | 5.01 | 1.99 | 3.1 | 4.25 | 2.99 | 1.74
GCTCGGAGGACAAGGACAGAGCTTTGTCCGTAGA | 0.139 | -0.0807 | 0.418 | -0.45 | -0.592 | 1.31 | 0.61 | -0.639
TCATATAGGTAATACAGGGGAAAGTCGGCATCTA | 0.303 | 0.419 | 0.551 | 1.97 | 0.857 | 0.893 | 0.385 | -0.00129
ATCTCTAGGTAAGGATAGTTCAGTGAATGCAAAT | 1.05 | 0.45 | 0.907 | 0.233 | -0.127 | 1.21 | 0.86 | 0.73
ACTCGGAGCACAAAGGTCAGAGCTACGCCAGTGA | 4.45 | 5.16 | 5.11 | 0.345 | 4.98 | 2.63 | -0.28 | 0.477
CAAACTAGCTCACGAAAGGTCAAAGTCGAATGAC | 4.81 | 5.46 | 5.04 | 1.31 | 6.26 | 3.62 | 0.952 | 2.53
TCAGACAGATGAAGGTAACTCAGGTACGCAGTCG | -0.403 | 0.326 | 0.197 | 1.34 | 0.965 | 1.03 | -0.261 | 0.0374
TCGAGTAGGTTACCAATGGGGCATTCCGCTTTCT | 0.449 | 0.942 | 0.197 | 0.173 | 0.226 | -0.155 | -0.631 | -0.741
GCTTACGCGTCAAAGGTTATAGCATGAATAGAAT | 0.965 | 1.43 | 0.64 | 0.189 | 3.35 | 1.65 | -0.774 | -0.203
AGAATGAGGTTCCCAAAGATCAGGGAAACGCTTG | -0.864 | 0.141 | 0.123 | -0.649 | 0.474 | 0.218 | -0.623 | -0.39
CCAGACAGGTGAGAAGGTAGCTCAGCCTCGATTA | 0.12 | 0.0158 | -0.00904 | -0.104 | -0.128 | -0.29 | -0.679 | -0.24
CGTCCAAGGTCATAGGAGGTCAGTTAAGACAGAT | 5.16 | 6.57 | 7.05 | 4.09 | 6.19 | 5.3 | 3 | 4.11
CCGAGTAGGTTATTGGGCATTCAGGCAACGGTGA | 0.361 | 0.0352 | 0.187 | 0.421 | 0.183 | 0.0204 | 0.103 | 0.256
ATCTCTAGGTAATAGTTCAGTGAATCCCGAGGAT | 1.24 | 0.897 | 1.33 | 0.172 | 0.482 | 0.745 | 0.701 | 0.41
TCATATTGGTAAACAGGTGAAAGTCCGTAAGTTA | 0.882 | 0.412 | 0.0109 | 1.5 | 0.951 | 0.634 | 0.5 | 0.487
ATCTCTAGGTAACAAGTTGAGTGAAAGAGAGGAC | 0.79 | 0.858 | 0.91 | -0.013 | 0.381 | 1.41 | 0.716 | 0.639
CCAGACAGGTGAGAAGGTAATTCAGCCTCGATTA | 0.446 | 0.488 | 0.401 | -0.0232 | 0.24 | 0.0341 | 0.0221 | -0.0971
